Rows were chosen to be rich in hits. Some 3.2% of all compounds tested hit in one or more screens of this group.
Vaccinia Venus: vaccinia inhibition (Venus reporter). Potency, µM (doses to about 36.5 µM), without a hit: at the top dose activity change, negative = inhibition, actives largely listed as inhibitors. Vaccinia virus Venus reporter expression, fluorescence. hit rate 0.46% among 330,000; calls by dose curve; tested in A549 cells; note: nearly all actives have a fitted effect of over 30% in size
FMDV inh: blocks foot and mouth disease virus. FMDV antiviral cell-based qHTS. Potency, µM (titrated, usually from 57.9 µM), without a hit: at the highest dose activity change, negative = inhibition, hits mostly inhibitors. hit rate 1.2% among 410,000. AID 1159524; calls by dose curve; tested in HEK293T cells; note: read-out not given here; nearly all actives have a fitted effect of over 45% in size
MARV entry inh: inhibitors of Marburg virus binding or cell entry | AID 540276 | hit rate 1.8% among 300,000 | Potency, µM (doses to about 37.8 µM), inactives show top-dose activity change, negative = inhibition, actives largely listed as inhibitors | Marburg virus pseudotyped entry inhibition, cell reporter; calls by dose curve; tested in HEK293 cells
Lassa entry inh: blocks Lassa virus binding to or entry into cells. Lassa virus pseudotype entry inhibition, cell reporter. Potency, µM (series often up to 37.9 µM), without a hit: at the highest dose activity change, negative = inhibition, most hits filed as inhibitors. hit rate 1.2% among 300,000. AID 540256; calls by dose curve; tested in HEK293 cells; note: nearly all actives have a fitted effect of over 50% in size
Vaccinia mCherry: inhibitors of vaccinia virus infection (mCherry reporter signal). Vaccinia virus mCherry reporter infection, fluorescence. Potency, µM (highest dose often 36.5 µM), for the others: at the highest dose activity change, negative = inhibition, actives largely listed as inhibitors. hit rate 0.63% among 310,000. AID 720579; calls by dose curve; tested in A549 cells; note: nearly all actives have a fitted effect of over 35% in size
* marks the source's active call; other numbers are inactive results; i = inactive; ? = inconclusive; . = no result shown; [ ] = remark or other dose. % is set by controls: 0 for no effect and ±100 for the full control effect; potency is the fitted concentration of half-maximal effect.

SMILES | Vaccinia Venus | FMDV inh | MARV entry inh | Lassa entry inh | Vaccinia mCherry
Cc1nnc2c(Nc3cccc(O)c3)nc3ccccc3n12 | -8.0% | -6.3% | -24.4%[46.1 µM] | 4.5%[46.1 µM] | -11.7%
COc1cc2c(NC3CCN(C)CC3)nc(N3CCCN(C)CC3)nc2cc1OCCCCC(N)=O | -14.5% | . | . | . | -18.4%
COc1ccc(OCc2cccc(C(=O)Nc3ccc(CN4CCCCC4)cc3)c2)cc1 | -14.4% | -24.6% | ? | ? | -13.1%
COc1ccccc1N1CCN(CCCCNC(=O)c2ccc3ccccc3c2)CC1 | -10.6% | ? | 8.91µM* | . | i
COc1ccc(S(=O)(=O)N2CCOC2CNC(=O)C(=O)NCCc2c[nH]c3ccccc23)cc1 (configuration not stated) | -18.3% | 22.4µM* | -10.3% | ? | -10.1%
COc1ccc(-c2noc(N3CCC(C(=O)N4CCN(c5ccccc5OC)CC4)CC3)n2)cc1 | -18.1%[7.34 µM] | 0.0% | . | ? | -3.0%[7.34 µM]
COc1cc(=O)n2c(c1C(=O)N(C)Cc1cscn1)CCN(Cc1ccc3c(c1)OCCO3)CC2 | 0.0% | -12.3% | . | . | -16.7%
Cc1cc(N2CCN(C)CC2)nc2ccc(NC(=O)c3ccc4c(c3)OCO4)cc12 | ? | 20.5% | 4.11µM* | 16.4µM* | ?
COc1ccc(CNC(=O)c2cccc3c(-c4cccc(C(N)=O)c4)coc23)cc1OC | -30.0% | 7.94µM* | . | . | -3.6%
COc1ccccc1NC(=O)c1cc(-c2ccc(OC)c(OC)c2)nc2ccccc12 | 7.1% | -16.9% | 4.4%[46.1 µM] | 2.3%[46.1 µM] | i
C/C(CCN1CCCc2nc(C)c(C)cc21)=N\O[C@H](C)c1cn([C@@H]2COC[C@H]2O)nn1 | . | . | 7.3%[14.2 µM] | . | .
COc1ccc(-c2csc(NC(=O)C3CCCCN3S(=O)(=O)c3ccccc3)n2)cc1 (configuration not stated) | ? | -63.0% | ? | 15.8µM* | .
CCn1c(SCC(=O)N/N=C/c2c[nH]c3ccccc23)nnc1-c1ccc(C(C)(C)C)cc1 | -24.8% | ? | ? | 4.47µM* | ?
C/C(=N\OCc1ccc(C#N)cc1)c1ccccc1 | . | 87.4% | . | . | .
CN1CCN(c2ccccc2NC(=O)c2ccc(-c3cccc(Cl)c3)o2)CC1 | ? | ? | 12.6µM* | -23.7% | ?
Cc1ccc(O)cc1Nc1ccnc2cc(-c3ccccn3)ccc12 | . | . | . | 25µM* | .
Cc1cc(C)cc(N/C(N)=N/c2nc(C)cc(C)n2)c1 | ? | -28.0% | ? | 20.6µM* | -24.7%
CSc1ccc(C(=O)C2CCCN(Cc3cc4ccccc4[nH]3)C2)cc1 (configuration not stated) | -22.3% | ? | 3.55µM* | ? | ?
COc1ccc(C(=O)Nc2ccc3c(c2)OCCO3)cc1 | -8.2% | . | 6.51µM* | 5.17µM* | i
Cc1cccc(OCC(=O)Nc2cc(-c3nc4cc(Cl)ccc4o3)ccc2C)c1 | ? | . | . | . | -13.4%
COc1ccc(-c2c(C)[nH]n3c(=O)c(Cc4ccccc4)c(C)nc23)cc1OC | -20.7% | -4.0% | 7.94µM* | ? | -13.0%
COc1cccc(C(=O)NCc2cn3cccc(C)c3n2)c1 | -3.9% | -15.6% | -9.4%[46.1 µM] | -3.9%[46.1 µM] | -7.6%
COc1ccc(C(=O)/C=C2\Sc3ccccc3N2C)cc1 | -8.2% | -5.5% | ? | ? | -25.0%
COc1ccc(/C=N/NC(=O)c2cccc(OC(F)(F)C(F)F)c2)c(OC)c1OC | -6.6% | -20.7% | 23.3% | 10µM* | -6.1%
CCCCNc1nc(-c2ccccc2)c(C(=O)OCC)cc1C#N | -28.7% | -14.6% | ? | 11.2µM* | .
SMILES | Vaccinia Venus | FMDV inh | MARV entry inh | Lassa entry inh | Vaccinia mCherry
Cc1ccc(NC(=O)c2ccccc2)cc1 | -14.3% | 29.6% | ? | ? | -22.9%
Cc1nc(SCC(=O)c2cc(C)n(C3CC3)c2C)c2ccccc2n1 | ? | 10µM* | . | . | -10.3%
Cc1nc(NC(=O)c2ccc(F)cc2)sc1C(=O)Nc1ccc2c(c1)CCC2 | -17.2% | . | -6.0% | -21.0% | -13.8%
CN1CCN(C(c2cccc(C(F)(F)F)c2)c2nnnn2Cc2ccccc2)CC1 (configuration not stated) | -22.3% | . | 14.6µM* | ? | -9.8%
COc1cc(CN2CCc3ccccc3C2)ccc1O | . | 31.6µM* | . | . | .
CCOC(=O)C1CCN(C(=O)c2c(C)oc3c2C(=O)c2ccccc2C3=O)CC1 | 14.1µM* | 28.2µM* | -36.3% | ? | 14.1µM*
